Screening data as filed in PubChem.
Sampled rows, rich in hits. Any-hit rate of the full collection: about 19%.
HT1080 IDH1KD tx = toxicity to HT-1080 IDH1 knockdown cells (counter line); 2% of 360,000 active; AID 686971; Potency, µM (top dose mostly 46.1 µM), most hits filed as cytotoxic; HT-1080 IDH1 knockdown viability, ATP luminescence, 48 h
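Using the IDH1-knockdown HT-1080 line run in the same batch and compound series as the NT line, viability after 48 h at 37 °C was determined by CellTiter-Glo luminescence and expressed as % activity.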
HT1080NT lethal = kills 2HG-producing HT-1080-NT fibrosarcoma cells | AID 686970 | 1.6% of 360,000 active | Potency, µM (highest dose often 46.1 µM), hits mostly cytotoxic | HT-1080-NT fibrosarcoma viability, CellTiter-Glo ATP luminescence, 48 h;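 further: NT is the 2HG producing partner of a matched IDH1 knockdown line; nearly all actives have a fitted effect of over 55% in size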
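Read-out is CellTiter-Glo luminescence after 10 minutes at room temperature, following 48 hours' compound treatment of HT-1080-NT cells (750 cells/well, RPMI, 5% FBS, 37 degrees C).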
DT40 TDP1 no CPT = qHTS for Inhibitors of human tyrosyl-DNA phosphodiesterase 1 (TDP1): qHTS in cells in absence of CPT; AID 686978, 2013; 15% of 420,000 active; Potency, µM (series often up to 46.2 µM), most hits filed as inhibitors; DT40 Tdp1-/- hTDP1 cells, no CPT, ATP luminescence, 48 h; further: nearly all actives have a fitted effect of over 55% in size
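Growth kinetics read by CellTiter-Glo luminescence after ≥48 hr at 37 °C. Cells: DT40 Tdp1-/- stably carrying human TDP1, 400 per well, compound exposure in the absence of CPT (DMSO vehicle).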
IL1B secr inh = blocks inflammasome-driven IL-1 beta release; 4.7% of 360,000 active; activity change, % at 57.5 µM; THP-1 LPS/ATP IL-1B secretion, AlphaLISA, 16 h; active compounds read low; in the data active means activity change below about -50%; inconclusive means mostly about -30% to -49%
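THP-1 cells pretreated 1 hr with compounds (up to 57.5 uM final), then stimulated with LPS (250 ng/mL final) plus ATP (1.25 mM final); secreted IL-1B measured by AlphaLISA after 16 hr, decreased signal indicating inhibition.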
TDP1 cell CPT = DT40-hTDP1 cell growth loss with CPT; chicken DT40 Tdp1-/-;hTDP1 cells + 20 nM CPT, ATP luminescence, 48 h; Potency, µM (top dose mostly 46.2 µM), most hits filed as inhibitors; AID 686979; 12% of 420,000 active; further: nearly all actives have a fitted effect of over 55% in size
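Chicken DT40 Tdp1-/- cells stably complemented with human TDP1 were seeded at 400 cells/well in medium containing 20 nM camptothecin, exposed to pin-transferred compounds, and grown at 37 °C for at least 48 hr. Viability was read as ATP luminescence.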
Numbers stand for hits; 0 = inactive; ? = inconclusive; - = no result shown. Unless noted, the call rests on the fitted dose curve; in most records, active means well fitted curve in the direction sought with a large enough effect; inconclusive means small, poorly fitted or top-dose-only effect, or another doubt; inactive means no such curve, though single readings can be large; an effect the other way counts as inactive or inconclusive.

SMILES	HT1080 IDH1KD tx	HT1080NT lethal	DT40 TDP1 no CPT	IL1B secr inh	TDP1 cell CPT
COc1ccc(S(=O)(=O)N2CCC(C(=O)NC(c3nc4ccccc4[nH]3)C(C)C)CC2)cc1 (stereo not given)	0	0	?	0	0
CCOc1ccc2[nH]c3c(NCC(C)C)ncnc3c2c1	0	0	25.9µM	?	?
C=CCN1C(=O)[C@@H]2Cc3c([nH]c4ccccc34)C(c3cc(OC)c(OC)c(OC)c3)N2C1=S (stereo not given in full)	?	?	?	0	?
COC(=O)c1cn(C)c2ccc(S(=O)(=O)N(C)C3CCCCC3)cc2c1=O	0	0	?	0	0
COC(=O)CCSc1cc(NCCCOC(C)=O)c([N+](=O)[O-])c2nonc12	-	-	5.01µM	-	5.01µM
C/C(=N\Nc1cccc(C(=O)O)c1)c1cc2ccccc2o1	0	0	0	0	0
COc1cccc(-c2nc(CS(=O)(=O)CC(=O)N3CCN(c4ccccc4)CC3)c(C)o2)c1	-	-	23.1µM	-	?
Cc1ccccc1NC(=O)c1ccc(N/N=C/c2ccccc2O)c([N+](=O)[O-])c1	0	0	10.3µM	0	8.2µM
CCOC(=O)C1=C(COC(=O)COc2ccc(C(=O)CC)cc2)NC(=O)NC1C (stereo not given)	0	0	0	0	0
Cc1ccc(-c2nc3sc(C(N)=O)c(N)c3c3c2CCCC3)cc1	0	0	?	0	?
Cc1cccc(-c2nnc(NC(=O)c3ccc(Cl)cc3)o2)c1	?	?	10µM	0	12µM
Cc1cccc(NC(=O)Nc2ccc3c(c2)N(C)C(=O)CS3)n1	0	0	?	-56	?
S=C(NCc1ccco1)Nc1ccc(Oc2ccccc2)cc1	0	0	?	0	?
O=c1c2ccccc2oc2ccc(NCCCN3CCOCC3)cc12	0	0	0	-53	?
CSC1=C(C#N)C(c2ccccc2Cl)C2=C(N1)c1ccccc1C2=O (stereo not given)	0	0	18µM	-98	23µM
COc1cc(N/N=C/c2ccccc2O)ncn1	?	?	1.46µM	0	1.64µM
C/C(Cc1nnn(-c2cc(C)on2)n1)=N\O	0	0	0	0	0
COc1ccc(CN2C(=O)c3ccccc3C2=O)cc1C(=O)Nc1ccccc1N1CCOCC1	0	0	16.4µM	0	?
CN(CC(=O)Nc1ccc(Cl)c(C(F)(F)F)c1)C(=O)C1CC(=O)N(Cc2ccco2)C1 (stereo not given)	0	0	23.1µM	0	13µM
COc1ccc(Oc2ncc3nc(CCc4ccccc4)c(=O)n(CCC#N)c3n2)cc1	-	-	23µM	-	?
COc1ccc(N2CCN(CCCn3ccc(NC(=O)OCc4ccccc4)nc3=O)CC2)cc1	0	0	12µM	0	23µM
COc1ccc(S(=O)(=O)N2CCC(C(=O)N[C@@H](C)C(=O)NCc3ccco3)CC2)cc1	0	0	0	0	0
CCOC(=O)c1cn(Cc2ccccc2)nc1-c1ccccc1	0	0	0	0	0
CC(C)(C)c1ccc(C(=O)Nc2ccc(F)cc2)s1	0	0	14.6µM	-61.8	0
Cc1cc(=O)oc2cc(OC(=O)C3CCN(C(=O)c4ccc(F)cc4)CC3)ccc12	0	0	0	0	0
SMILES	HT1080 IDH1KD tx	HT1080NT lethal	DT40 TDP1 no CPT	IL1B secr inh	TDP1 cell CPT
COc1ccc(Nc2nc(NCc3ccco3)nc(N/N=C/c3ccc(O)cc3)n2)cc1	0	0	?	-69.2	?
CCCn1c(SCC(=O)NCCCN2CCCC2=O)nc2ccccc2c1=O	0	0	0	0	0
Cn1cc(-c2csc(C(C)(O)c3cccc(F)c3)n2)cn1 (stereo not given)	0	0	0	0	0
CCc1ccccc1NC(=O)CN(C)C(=O)CSc1nn(-c2ccccc2)c(=S)s1	0	0	0	0	0
O=C(COc1ccc(Cl)cc1Cl)N(C1CCCCC1)C1CCS(=O)(=O)C1 (stereo not given)	0	0	0	0	0
COc1ccc(Cl)cc1Nc1nc2ccc(C(=O)c3ccccc3)cc2n2cnnc12	-	-	0	-	0
CC1(C(=O)NC2CCCC2)CCC(=O)N1C1CCN(Cc2ccccc2)CC1 (stereo not given)	0	?	0	0	0
O=C(/C=C/c1ccccc1)NC(=O)c1ccccc1O	0	0	?	-58	?
COc1ccc(CN(Cc2cccn2C)C(=O)c2cc3cc(OC)ccc3[nH]2)cc1	0	0	?	-81	?
CCOc1ccc(CCN2C(=S)N([C@@H](CC(C)C)CN3CCC[C@@H]3CN3C(=S)NC[C@@H]3Cc3ccccc3)C[C@@H]2Cc2ccc(O)cc2)cc1	?	?	13µM	-65	15µM
